# Data taken from PubChem BioAssay (NCI).
# About 83,000 compounds went through this panel and 20% of them were active in at least one assay; those are over-represented in the sample as a whole.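 Results are percent growth after 48 hours of single-concentration exposure. 100 means growth as in untreated cells, lower positive values show inhibition; negative values down to -100 show cell death.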 Unmarked numbers belong to inactive results. Active and inactive are the calls of the source.
# Tested on: LOX IMVI melanoma
# Test: NCI-60 one-dose screen, 48 h (100 = growth as untreated, 0 = no growth, -100 = all killed)
# Conditions: 10 µM
# Procedure: Growth inhibition of the LOX IMVI human tumor cell line is measured as a screen for anti-cancer activity. Cells are grown in 96 well plates and exposed to the test compound for 48 hours. Compounds are tested at a single concentration, which is 10^-5 M for most compounds. The reported endpoint is percent growth (GI% or GIPRCNT), where numbers from 0 - 100% represent growth inhibition, and numbers from -100% - 0 represent cell death. For example, a value of 40 represents 60% growth inhibition. A value of 0 means no net growth occurred over the course of the experiment. A value of -40 indicates 40% of cells at the beginning of the experiment died by the end of the experiment. A value of -100 means all cells are dead at the end of the experiment.
# NCI-60 Human Tumor Cell Lines Screen was performed using the standard one-dose NCI protocol, which is described in more detail at https://dtp.cancer.gov/discovery_development/nci-60/default.htm.
# Compounds with GIPRCNT values below 10 were considered active. Activity score was based on GIPRCNT using the following formula: […]
# Score is 0 for GIPRCNT values of 100 or above, 50 for GIPRCNT values of 0, and 100 for GIPRCNT values of -100.
row,SMILES,growth
1,Cn1cc(-c2nc(N)nnc2-c2c[nH]c3ccccc23)c2cc(Br)cnc21,15.6%
2,C#C[C@]1(O)CC[C@H]2[C@@H]3CC=C4c5sc(Nc6cc(C)cc(C)n6)nc5CC[C@]4(C)[C@H]3CC[C@@]21C,-96% (active)
3,O=C(c1ccccc1)c1ccc2nc(-c3ccccc3Br)[nH]c2c1,-94.6% (active)
4,COc1cc2oc(-c3cccc(C(=O)Nc4ccc(Cl)cc4)c3)cc(=O)c2c(OCCN)c1OC,-84.3% (active)
5,O=C(CSc1nc2ccccc2c(=O)n1-c1ccc(Cl)cc1)Nc1ccc(-c2nc3ccccc3[nH]2)cc1,-88.2% (active)
6,Fc1ccc(-c2csc(Nc3cccc(Nc4nc(-c5ccc(F)cc5)cs4)c3)n2)cc1,39.3%
7,CC1(C)CC(=O)C2=C(C1)N(Cc1ccc(C(=O)O)cc1)C1=C(C(=O)CC(C)(C)C1)C2c1ccc(Cl)cc1,61.7%
8,COc1cc2oc(-c3cccc(C(=O)Nc4ccc(Cl)cc4)c3)cc(=O)c2c(OCCNC(=O)[C@@H](N)CO)c1OC,-79.1% (active)
9,Cn1cc(/C=C(/SS/C(=C/c2cn(C)c3cccc(C(=O)O)c23)C(=O)O)C(=O)O)c2c(C(=O)O)cccc21,48.9%
10,O=C(O)CCN1C(=O)/C(=C/C=C/c2ccc([N+](=O)[O-])o2)SC1=S,-100% (active)
11,Cc1ccc(-c2nc(C#N)c(S(=O)(=O)N3CCN(S(C)(=O)=O)CC3)o2)cc1,-88.6% (active)
12,Cc1ccc(S(=O)(=O)N2CCN(S(=O)(=O)c3oc(-c4ccccc4)nc3C#N)CC2)cc1,8.41% (active)
13,Cc1ccc2c(c1)C(=O)/C(=C/c1c[nH]c3ccccc13)S2,19.1%
14,COc1cccc(C(=O)CSc2nc(-c3ccc(OCc4ccccc4)c(OC)c3)c(C#N)c(=O)[nH]2)c1,85.7%
15,COC(=O)CNC(=O)COc1c(OC)c(OC)cc2oc(-c3cccc(C(=O)Nc4ccc(Cl)cc4)c3)cc(=O)c12,-33.2% (active)
16,O=C(Nc1ccc(Oc2ncnc3scc(Nc4n[nH]c(=S)s4)c23)cc1)C1(C(=O)Nc2cccc(C(F)(F)F)c2)CC1,30.4%
17,CC(C)(C)c1cc(/C=C2\S/C(=N/c3ncn[nH]3)NC2=O)cc(C(C)(C)C)c1O,-7.75% (active)
18,COc1cccc(O)c1/C=C1\SCc2cc3c(OC)cccc3[o+]c21,103%
19,CC1(C)CC[C@]2(C(=O)O)CC[C@]3(C)C(=CCC4[C@@]5(C)C[C@@H](O)[C@@H]6OC(c7cccc(F)c7)OC[C@@]6(C)C5CC[C@]43C)C2C1 (stereo not given in full),27.6%
20,O=C(CC(=O)Nc1ccc(Oc2ncnc3scc(Nc4n[nH]c(=S)s4)c23)cc1)Nc1ccc(Cl)cc1,69%

row,SMILES,growth
1,O=C1NC(=S)S/C1=C\c1cn(-c2ccccc2)nc1-c1ccc([N+](=O)[O-])cc1,29.1%
2,Cc1ccc2sc3c(c2c1)Oc1nc[nH]c(=O)c1C3c1cccc(F)c1 (stereo not given),107%
3,COc1ccc(Cc2nn(CC(=O)N/N=C/c3ccc(Br)cc3)c(=O)c3c(C)noc23)cc1,25.9%
4,Fc1ccc(/C=C/c2nc3ccccc3n3c(-c4ccc(Cl)cc4)nnc23)cc1,-89.2% (active)
5,Cn1cc(-c2nnc(N)nc2-c2c[nH]c3ccccc23)c2cc(Br)cnc21,-75.6% (active)
6,O=C(Nc1ccc(OCC(=O)c2ccc(Cl)cc2)cc1)Nc1ccc(Cl)c(C(F)(F)F)c1,-37.8% (active)
7,O=C1S/C(=C\c2ccc([N+](=O)[O-])cc2)C(=O)N1CCN1CCCCC1,98.6%
8,COc1cc(Nc2nc(O)c(/C=C3\C=Nc4ccccc43)s2)cc(OC)c1OC,-61.5% (active)
9,C#C[C@]1(O)CC[C@H]2[C@@H]3CC=C4c5sc(Nc6ccc(N(C)C)cc6)nc5CC[C@]4(C)[C@H]3CC[C@@]21C,-80.3% (active)
10,COc1ccc(Cn2cc(C#N)c(N)c2C(C)=O)c(OC)c1,99.6%
11,COc1ccc(NCc2cn(-c3ccc(C(=O)O)cc3)nc2-c2ccc(F)cc2)cc1C(F)(F)F,43.8%
12,Cc1ccc(COc2ccc(NC(=O)Nc3ccc(Cl)c(C(F)(F)F)c3)cc2)cc1,15.6%
13,O=C(Nc1ccc(OCc2ccc(Cl)cc2)cc1)Nc1ccc(Cl)c(C(F)(F)F)c1,-72.5% (active)
14,COc1ccccc1-n1cc(C#N)c(N)c1C(=O)c1ccc(Cl)cc1Cl,39.5%
15,COc1ccc(C(=O)COc2ccc(NC(=O)Nc3ccccc3)cc2)cc1,58.9%
16,O=C(c1ccc(Cl)cc1)C(c1c[nH]c2ccccc12)c1c[nH]c2ccccc12,-85.1% (active)
17,Cc1cc(N=C2NC(=O)/C(=C/c3cc(C(C)(C)C)c(O)c(C(C)(C)C)c3)S2)n[nH]1,1.11% (active)
18,O=C(CN1CCN(c2ncnc3c2cnn3-c2ccccc2)CC1)Nc1ccc(Cl)cc1,39.9%
19,COc1ccc(C2OC[C@@]3(C)C4CC[C@]5(C)C(CC=C6C7CC(C)(C)CC[C@]7(C(=O)O)CC[C@]65C)[C@@]4(C)C[C@@H](O)[C@@H]3O2)cc1 (stereo not given in full),70.8%
20,COc1ccc(-n2c(SCC(=O)NNS(=O)(=O)c3ccccc3)nc3ccc(Cl)cc3c2=O)cc1,87.2%
